Measurements from PubChem BioAssay.
A number with no mark means an inactive call. No rule for the calls is given here.

Test system: Botulinum neurotoxin type F light chain protease (Clostridium botulinum)
Assay: Botulinum neurotoxin type F light chain protease inhibition, multiplex microsphere flow cytometry, validation set (AID 588459)
Settings: multiplex microsphere protease substrate cleavage assay, at 10 µM, active compounds read high

Row | SMILES | inhibition
1 | O=C1CC(c2ccc(OCCCCCOc3ccc(C4CC(=O)NC4=O)cc3)cc2)C(=O)N1 (stereo not given) | 2.5%
2 | CC(=O)NC(NC(=S)N1CCCCCC1)C(Cl)(Cl)Cl (stereo not given) | -2.7%
3 | CC(C)(S)[C@@H](N)C(=O)O | 2.9%
4 | CN1CCN(CCCN2c3ccccc3Sc3ccc(C(F)(F)F)cc32)CC1 | 0.3%
5 | CCc1cn([C@H]2C[C@H](O)[C@@H](CO)O2)c(=O)[nH]c1=O | -0.5%
6 | CSCCC1NC2(C(=O)Nc3ccc(Cl)cc32)[C@@H]2C(=O)N(C3CCCC3)C(=O)[C@H]12 (stereo not given in full) | 0.8%
7 | Cc1ccc(CN2CCN(Cc3cn[nH]c3C3CCCCC3)CC2CCO)cc1 (stereo not given) | -1.3%
8 | O=C(CCCN1C(=O)/C(=C\c2cccs2)SC1=S)Nc1ccccn1 | 4%
9 | Cc1cccc(C2=N/C(=C\c3cccnc3)C(=O)O2)c1 | -1.1%
10 | c1ccc(SSc2ccccc2)cc1 | 0.3%
11 | OC(CCN1CCCC1)(c1ccccc1)C1CCCCC1 (stereo not given) | -0.8%
12 | COC(=O)c1cc(COc2ccc3ccc(=O)oc3c2)c(C)o1 | -0.4%
13 | NS(=O)(=O)c1ccc(CCNC(=O)C2CCCN2C(=O)OCc2ccccc2)cc1 (stereo not given) | 3.9%
14 | CCOC(=O)C(NC(C)=O)C(O)c1ccc([N+](=O)[O-])cc1 (stereo not given) | 7.5%
15 | Cc1ccnc(NS(=O)(=O)c2ccc(N)cc2)n1 | 5.2%
16 | COc1ccc(CCNC(=O)c2c(O)c3c([nH]c2=O)CCCC3)cc1 | 2.6%
17 | CNC[C@H](O)c1ccc(O)c(O)c1 | -2.9%
18 | CC(NC(=O)OCc1ccccc1)C(=O)N1CC(O)CC1C(=O)O (stereo not given) | 3.2%
19 | Cc1ccc2c(CC(=O)O)coc2c1 | -2.9%
20 | CC12CCCCN1CCCc1c2[nH]c2ccccc12 (stereo not given) | -1.1%

Row | SMILES | inhibition
21 | CCN1/C(=C/C=C/C=C/c2sc3ccccc3[n+]2CC)Sc2ccccc21 | -1%
22 | N#C/C(C(N)=O)=c1/ccc2c(c1)N1C3=C(CCCC3)CC3CCCCC31N=2 (stereo not given) | -0.8%
23 | COc1ccc(-c2cc(C(=O)N3CCOCC3)c3cc(C)ccc3n2)cc1 | -8.2%
24 | Cn1cc(CN2CCN(CCO)CC2)c(-c2ccc(Oc3ccccc3)cc2)n1 | 2.6%
25 | Cc1ccc2c(c1)c1c3n2CCCNC3CCC1 (stereo not given) | 9.2%
26 | COc1cc2c(cc1OC)CN(C(=O)c1ccc(S(=O)(=O)N(C)c3ccccc3)cc1)CC2 | 0.9%
27 | C[C@H]1C[C@@H]2[C@H]([C@@H](O)C[C@@]3(C)[C@H]2CC[C@]3(O)C(=O)CO)[C@@]2(C)C=CC(=O)C=C12 | -2.2%
28 | COc1ccc2c(c1OC)C(=O)N1C2SC[C@H]1C(=O)NC1CC(C)(C)NC(C)(C)C1 (stereo not given in full) | 3.2%
29 | COc1cc2cc(C(=O)O)[nH]c2c(OC)c1OC | 0.5%
30 | CC(C)(C)N(Cc1ccccc1)C(=O)c1ccc(Br)o1 | -1.1%
31 | O=C(NCc1ccc(N2CCCC2=O)cc1)c1ccc(F)cc1 | 5.2%
32 | COc1ccc(C(CC(=O)N2CCOCC2)C(C)C)cc1 (stereo not given) | -4.7%
33 | COc1ccc(NC(=O)C2CSC3c4ccccc4C(=O)N23)cc1 (stereo not given) | -0.5%
34 | COc1ccc(C2OC[C@H]3O[C@H](O)[C@H](NC(C)=O)[C@@H](O)[C@@H]3O2)cc1 (stereo not given in full) | -3.6%
35 | CCOC(=O)N1c2ccccc2C=CC1OCC (stereo not given) | -1.1%
36 | Cc1c(NC(=O)c2cccs2)cccc1[N+](=O)[O-] | 4.2%
37 | CCc1cc(=O)oc2cc3occ(-c4ccc(OC)c(F)c4)c3cc12 | 2.2%
38 | CCc1oc2ccccc2c1C(=O)c1cc(Br)c(O)c(Br)c1 | -6.8%
39 | Cc1ccc(CN2CCN(CCCc3ccccc3)CC2CCO)cc1 (stereo not given) | 0.2%
40 | CCOC(=O)[C@H]1O[C@@H]1C(=O)N[C@@H](CC(C)C)C(=O)NCCC(C)C | 1.7%
